Compound activity: PubChem, Center for Chemical Genomics, University of Michigan
CDC25B CDK2 inh = human CDC25B-CDK2/CyclinA binding inhibition | HTRF CDC25B-CDK2/CyclinA binding, anti-His/anti-Flag; stronger effect = higher value | z-score (concentration not given with the values) | AID 1259370 | hit rate 0.72% among 94,000; in the data active = z-score above about 3.2
HIV TAR-Tat = HIV-1 TAR-Tat binding disruption; HIV-1 TAR RNA, Tat peptide displacement FRET; stronger effect = higher value; z-score (no concentration beside the values); hit rate 0.6% among 100,000; AID 1259389; active = z-score of 3 or more in at least 2 runs
Numbers without * were called inactive. Only some compounds are listed: those with a hit (about 0.86% of all), similar ones and a draw of the others.

What do the screens show for `O=C(Nc1ccc(Cl)cc1C(=O)c1ccccc1)c1ccc(S(=O)(=O)N2CCCCC2)cc1`?
CDC25B CDK2 inh: -3.4

How did OC12CC(C3COC1O3)n1nc(C(F)(F)F)nc1N2 (centres undefined) do in these assays?
CDC25B CDK2 inh: -0.84

What do the screens show for `c1ccc2c(c1)[nH]c1cnccc12`?
HIV TAR-Tat: 3.3

How did Cc1c2ccncc2c(C)c2c1[nH]c1ccccc12 do in these assays?
CDC25B CDK2 inh: 4.2*; HIV TAR-Tat: -7.3

What do the screens show for `CCC[C@@H]1CCCCN1`?
HIV TAR-Tat: -0.34

How did [Cl-].[Cl][Pt].[NH2-].[NH2-].c1ccncc1 do in these assays?
CDC25B CDK2 inh: 3.7*

Results for CCc1ccc(-n2nc(C)c3c2NC(=O)CSC3c2ccc(O)cc2)cc1 (centres undefined) ?
CDC25B CDK2 inh: -0.14; HIV TAR-Tat: 1.5

How did Fc1cccc(CNCCc2c[nH]c3ccccc23)c1 do in these assays?
CDC25B CDK2 inh: 8*; HIV TAR-Tat: 0.87

How did COc1cc2c(cc1O)C[C@H]1c3c(cc(O)c(OC)c3-2)CCN1C do in these assays?
HIV TAR-Tat: 13*

How did N#CC(=C=N)/C=C(/Br)C=C(C#N)C#N do in these assays?
CDC25B CDK2 inh: 2.4

What do the screens show for `Cc1cc(NC(=O)CCc2nc(C3=CCN(C)CC3)no2)no1`?
CDC25B CDK2 inh: -1.3; HIV TAR-Tat: 1.8

How did CC(N)[C@H](O)c1ccc(O)c(O)c1 (some centres undefined) do in these assays?
CDC25B CDK2 inh: -3.3

What do the screens show for `COC(=O)c1c(N)n(CCN2CCOCC2)c2nc3ccccc3nc12`?
CDC25B CDK2 inh: -7.3

How did Cc1nn(-c2ccccc2Cl)c2c1C(c1ccc(N(C)C)cc1)SCC(=O)N2 (centres undefined) do in these assays?
CDC25B CDK2 inh: -1.6; HIV TAR-Tat: 0.65

How did CCOc1cc(C2SCC(=O)Nc3c2c(C)nn3-c2nc3ccccc3s2)ccc1O (centres undefined) do in these assays?
CDC25B CDK2 inh: -1.1; HIV TAR-Tat: 0.69

How did Cc1nn(-c2nc3ccccc3s2)c2c1C(c1ccc(O)c(O)c1)SCC(=O)N2 (centres undefined) do in these assays?
CDC25B CDK2 inh: -1.9; HIV TAR-Tat: 6.5*

How did CCCCCCCC(C)(C)c1ccc([C@H]2CCC[C@@H](O)C2)c(O)c1 do in these assays?
HIV TAR-Tat: 1.5

How did CCC1c2cccn2-c2ccccc2CN1C(=O)Nc1ccccc1F (centres undefined) do in these assays?
HIV TAR-Tat: 0.24

How did COc1cccc(CN2CCN(Cc3cc(Br)ccc3O)CC2)c1 do in these assays?
CDC25B CDK2 inh: 16*; HIV TAR-Tat: 0.7

How did CCc1ccc(CN2CCN(Cc3cc(Br)ccc3O)CC2)cc1 do in these assays?
CDC25B CDK2 inh: -0.94; HIV TAR-Tat: 1.3

How did CCC(C)C(=O)O[C@H]1[C@H](O)C2C(CN3CC(C)CCC3[C@@]2(C)O)C2C[C@]34O[C@]5(O)C(OC(=O)C(C)(O)C(C)O)CC[C@@]3(C)C5C(OC(C)=O)[C@@H](OC(C)=O)C4[C@@]21O (some centres undefined) do in these assays?
HIV TAR-Tat: 0.53

Results for CN(C)[C@@H]1C(=O)C(C(N)=O)=C(O)[C@@]2(O)C(=O)C3=C(O)c4c(O)cccc4[C@@](C)(O)[C@H]3[C@H](O)[C@@H]12 ?
HIV TAR-Tat: 22*

What do the screens show for `COc1ccc(CCNCc2ccc(OC)c(OC)c2)cc1OC`?
CDC25B CDK2 inh: -0.56; HIV TAR-Tat: -1.2

How did NCCc1cc(O)c(O)cc1O do in these assays?
HIV TAR-Tat: 29*

What do the screens show for `n1[nH]nc2c1Nc1nonc1N2`?
CDC25B CDK2 inh: -3.1

How did C[C@@H]1NCCc2cc(O)c(O)cc21 do in these assays?
HIV TAR-Tat: 19*

What do the screens show for `c1ccc2cc(CNCCc3c[nH]c4ccccc34)ccc2c1`?
CDC25B CDK2 inh: -1.4

How did Cn1c(=O)n(C)c2cc(CNCCc3c[nH]c4ccccc34)ccc21 do in these assays?
CDC25B CDK2 inh: -1.6; HIV TAR-Tat: 2.1

How did Nc1c(C(=O)NCc2ccccc2)c2nc3ccccc3nc2n1Cc1ccco1 do in these assays?
CDC25B CDK2 inh: 12*; HIV TAR-Tat: -4.3

Results for N=C1c2ccccc2CN1CC(F)(F)F ?
CDC25B CDK2 inh: -2.3

What do the screens show for `CCN1CCN(c2ncnc3onc(C)c23)CC1`?
HIV TAR-Tat: -0.76

How did Cc1o[nH]c(=O)c1CC(N)C(=O)O (centres undefined) do in these assays?
CDC25B CDK2 inh: -1.1

Results for CCOC(=O)C12C(=O)Oc3ccc(Br)cc3C1C2(CC)C(=O)c1ccccc1 (centres undefined) ?
CDC25B CDK2 inh: 15*; HIV TAR-Tat: 0.21
